Laboratory results reported in PubChem BioAssay AID1825 (The Scripps Research Institute Molecular Screening Center, 2009).
About 2,300 (0.79%) of roughly 290,000 compounds were called active. Cut-off read from the data, not from the text of the source: active = inhibition above about 22%; inactive = the rest. The sample as a whole holds a higher share of actives than the screen did.

assay: IEC-6 cell viability reduction – luminescence, cytotoxicity control for KLF5 inhibitor project, primary screen (AID 1825); conditions: IEC-6 cytotoxicity, at 5 µM, hits give high values;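 note: 0% = plate median of test compound wells and 100% = cytotoxic reference compound wells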

Row | SMILES | inhibition
1 | CCN1/C(=C\c2ccc3ccccc3[n+]2CC)Sc2cc(C)ccc21 | 54.6% (active)
2 | O=C(NCCCn1ccnc1)c1cc(Br)c(Br)s1 | -4.3% (inactive)
3 | CCOC(=O)[C@@H]1[C@H]2COc3ccc(Br)cc3[C@H]2N2C(=O)N(c3ccc(Cl)cc3)C(=O)[C@@]12C | -0.1% (inactive)
4 | CC(C)(C)n1nnnc1C(c1ccccc1F)N1CCN(C(=O)c2ccco2)CC1 (stereo not given) | -4.7% (inactive)
5 | COc1ccc(C(=O)c2c(C)c(CCC#N)n3ccccc23)c(OC)c1 | -1.3% (inactive)
6 | CCN1/C(=C/c2ccc3ccc(C)cc3[n+]2CC)Sc2ccccc21 | 33.6% (active)
7 | Cc1ccc(Oc2nc(-c3ccccn3)nc3ccccc23)cc1 | 8.9% (inactive)
8 | CN(C)CCCNC(=O)c1cc(C(=O)Cc2ccc(Cl)cc2)c[nH]1 | 2.2% (inactive)
9 | Cc1nc2nc(C)c(NS(=O)(=O)c3ccc(C(C)(C)C)cc3)c(=O)n2[nH]1 | 1.1% (inactive)
10 | CC(C)c1cc(C(=O)N/N=C/C(Br)=C/c2ccccc2)n[nH]1 | 37.9% (active)
11 | CSc1ccc(/C=N\NC(=O)COc2ccc(Cl)cc2Br)cc1 | 7.1% (inactive)
12 | COc1cc(Br)c(-c2sc(Nc3ccccc3)n[n+]2-c2ccccc2)cc1OC | -5.7% (inactive)
13 | Fc1ccc2[nH]c3c(N4CCN(Cc5ccc6c(c5)OCO6)CC4)ncnc3c2c1 | 19.7% (inactive)
14 | Cc1ccc(SCCC(=O)OCC(=O)Nc2ncc(Cl)cc2Cl)cc1 | -3.3% (inactive)
15 | COc1ccc(CCNc2nc(-c3cccc(NC(C)=O)c3)cs2)cc1OC | 2.3% (inactive)
16 | Cc1cccc(NC(=O)c2sc(-c3ccccc3)nc2-c2ccc([N+](=O)[O-])cc2)c1 | -10% (inactive)
17 | COC(=O)c1ccc(S(=O)(=O)N2CCc3ccccc3C2)cc1 | 1.8% (inactive)
18 | O=C(NCCOc1cccnc1)c1ccc(OC2CCN(Cc3ccccn3)CC2)cc1 | 99.8% (active)
19 | O=C(Nc1cccnc1Cl)c1cc(-c2ccccc2O)on1 | -3.1% (inactive)
20 | COc1ccc(NC(=O)/C(Cl)=C(/Cl)S(=O)Cc2ccc(C)cc2)cn1 (stereo not given) | 99.6% (active)
21 | Cc1ccc(NC(=O)Cn2nnc(C(=O)NCc3ccco3)c2N)c(C)c1 | -1.1% (inactive)
22 | CSc1nc(N(C)NC(=O)c2cccc(C)c2)c2ccccc2n1 | 94.6% (active)
23 | COc1ccc(/C=N/Nc2nc3ccccc3c(=O)[nH]2)cc1 | 1.1% (inactive)
24 | CN(Cc1ccccc1)S(=O)(=O)c1nnc(NC(=O)c2ccccc2F)s1 | 4.7% (inactive)

Row | SMILES | inhibition
25 | COc1ccc(C2=Nc3cc(C)ccc3OC2)cc1 | -0.6% (inactive)
26 | COc1cccc(N2C(=O)CN(Cc3ccccc3)C2=S)c1 | 9.4% (inactive)
27 | Cc1ccc(S(=O)(=O)C2(S(=O)(=O)c3ccc(C)cc3)CCCC2)cc1 | 45.6% (active)
28 | CC(C)(C)c1cc[n+](-c2[nH]c(=O)sc2/C=N/N=C(\[O-])c2ccccc2)cc1 | 4.2% (inactive)
29 | CC(NC(=O)Cn1cc(C(F)(F)F)cc(Cl)c1=O)c1ccccc1 (stereo not given) | 4.4% (inactive)
30 | COc1ccccc1NC(=O)C1=C(C)NC(=O)NC1c1ccc(C)s1 (stereo not given) | -4.5% (inactive)
31 | O=[N+]([O-])c1cccc(Nc2c3ccccc3nc3ccccc23)c1 | -0.9% (inactive)
32 | Cc1ccc(/C=C2\CCn3c2nc2cc(C(=O)O)ccc2c3=O)c(C)c1 | 1.8% (inactive)
33 | CCOc1ccc2nc(Nc3nc4ccc(NC(C)=O)cc4s3)sc2c1 | -2.2% (inactive)
34 | CSCc1nnc(NC(=O)c2ccc(S(=O)(=O)N3CCCCC3C)cc2)o1 (stereo not given) | -0.9% (inactive)
35 | CCOc1c(Nc2cccc(Cl)c2)c(=O)c1=O | 23.4% (active)
36 | COc1ccc(N2C(=O)C(Cc3ccccc3)NC2=S)cc1 (stereo not given) | 3.8% (inactive)
37 | COCCn1c(SCC(=O)Nc2nc(C)cs2)nnc1C(C)C | 1.6% (inactive)
38 | Cc1ccc(/C=N/NC(=O)COc2ccccc2-c2ccccc2)cc1 | 85.6% (active)
39 | Cc1ccc(C(=O)/C=C/c2c(C)nn(-c3ccccc3)c2Cl)cc1 | 7.3% (inactive)
40 | CCOc1ccccc1N1CCN(C(=O)c2ccc3[nH]c(C)c(C)c3c2)CC1 | 36.2% (active)
41 | O=C(CN1C(=O)C2C3C=CC(C3)C2C1=O)NCC1COc2ccccc2O1 (stereo not given) | -0.7% (inactive)
42 | Cc1onc(C(=O)NCc2ccc(F)cc2)c1[N+](=O)[O-] | -2.3% (inactive)
43 | NC(=O)CSc1nnc(NC(=O)c2ccc(Br)o2)s1 | -5.8% (inactive)
44 | COc1cccc(-c2cc(C(=O)N3CCN(c4ccccc4OC)CC3)no2)c1 | 12.1% (inactive)
45 | Cc1ccc(-n2c(SCC(=O)Nc3ncc(Cl)cc3Cl)nc3ccccc32)cc1 | 61.4% (active)
46 | COc1ccccc1/C=C1\SC(=O)N(CCC(=O)N(C)C2CCS(=O)(=O)C2)C1=O (stereo not given) | -0.8% (inactive)
47 | CC1C(=O)Nc2ccc(S(=O)(=O)N3CCN(c4ccccc4F)CC3)cc2NC1=O (stereo not given) | 1.5% (inactive)
48 | CC(C)C(=O)Nc1c2c(nn1-c1ccccc1)CSC2 | -4.2% (inactive)

Row | SMILES | inhibition
49 | COc1ccc(NC(=O)c2cc(-c3ccc(C)cc3)on2)cc1 | 2.3% (inactive)
50 | COc1ccc(CNS(=O)(=O)c2ccc(-c3cnc(C4CC4)o3)cc2)cc1 | -1.9% (inactive)
51 | Cc1cccc(C(=O)Nc2ccc(C(=O)N/N=C/c3cccc(C)n3)cc2)c1 | 1.5% (inactive)
52 | COc1ccc(CCNC(=O)c2ccccc2OCc2ccccc2)cc1 | -0.9% (inactive)
53 | Cc1cccc(OCc2ccc(C(=O)Nc3ccc(F)cc3)cc2)c1 | 0.7% (inactive)
54 | CCOC(=O)c1cc(-c2nnc(-c3cc(OC)c(OC)c(OC)c3)o2)c(C)nc1C | -3.1% (inactive)
55 | Cc1ccc(NS(=O)(=O)c2ccc(C(C)(C)C)cc2)cn1 | -0.9% (inactive)
56 | Cc1nc2ccccc2n1CC(O)c1ccccc1 (stereo not given) | 0% (inactive)
57 | O=C1C(Cc2ccc(O)cc2)NC(=S)N1Cc1ccccc1 (stereo not given) | -3.3% (inactive)
58 | COc1ccc(CCNC(=O)c2c(C)nn(-c3ccccc3)c2Cl)cc1 | -1.7% (inactive)
59 | CN1CCN(c2ccc(NC(=O)c3ccccc3)cc2)CC1 | -2.5% (inactive)
60 | O=C(CSc1nnc2ccc(-c3ccncc3)nn12)N1CCCCC1 | -4.1% (inactive)
61 | Cc1[nH]n(-c2ccccc2)c(=O)c1/C=N/NC(=O)c1ccoc1C | 1.8% (inactive)
62 | COc1ccc(-c2csc(NC3OC(=O)c4ccccc43)n2)cc1 (stereo not given) | 18.7% (inactive)
63 | O=C(OCc1ccc(-c2ccccc2)cc1)c1cccc(O)c1 | -3.8% (inactive)
64 | Cc1ccc(-c2csc(NC3OC(=O)c4ccccc43)n2)cc1 (stereo not given) | 34.7% (active)
65 | COc1ccccc1-c1nnc(SCC(=O)Nc2ccccc2)o1 | -0.6% (inactive)
66 | CCOC(=O)c1c(C)[nH]c2c1-c1ccccc1C(=O)C2=O | 43.3% (active)
67 | CC(C)=CCN1CCN(Cc2cc3ccccc3[nH]2)CC1CCO (stereo not given) | 1.5% (inactive)
68 | CC(C)=C(NC(=O)c1ccccc1)C(=O)N/N=C(\C)c1ccccc1O | 4% (inactive)
69 | CCOc1cc(/C=N/Nc2cc(C)nc3ccc(C)cc23)ccc1O | -8.1% (inactive)
70 | O=C(Nc1nnc(C2CC2)s1)c1ccccn1 | 27.4% (active)
71 | COc1cccc(CNC(=O)CCC2CCCN(C(=O)c3ccc(F)c(Cl)c3)C2)c1 (stereo not given) | 1.1% (inactive)
72 | COc1ccc(CCNS(=O)(=O)c2cn(C)nc2C)cc1 | 3% (inactive)

Row | SMILES | inhibition
73 | Cc1ccc(C2CC(=O)NC(SCC(=O)OCc3ccccc3)=C2C#N)o1 (stereo not given) | -14.2% (inactive)
74 | Cc1ccccc1NCC(=O)N/N=C\c1ccc([N+](=O)[O-])s1 | -4.9% (inactive)
75 | Cc1cccc(NC(=O)c2ccc(S(=O)(=O)N(C)CC3CCCO3)cc2)c1C (stereo not given) | -2.6% (inactive)
76 | CC1CCCN(S(=O)(=O)c2ccc(C(=O)Nc3nnc(-c4ccncc4)o3)cc2)C1 (stereo not given) | -1% (inactive)
77 | COC(=O)Nc1nc2ccc(Sc3ccccc3)cc2[nH]1 | 81.4% (active)
78 | COc1ccccc1NC(=O)c1ccc(N2CC3CC(C2)c2cccc(=O)n2C3)c(NC(=O)c2cccnc2)c1 (stereo not given) | 2.1% (inactive)
79 | CSc1ccccc1OCc1cc(C(=O)N2C[C@H]3CC[C@H]2C3)no1 | 1.9% (inactive)
80 | COc1ccc(S(=O)(=O)Nc2ccc3c(c2)OCO3)cc1Cl | 0.7% (inactive)
81 | COc1ccc2c(c1OC)C(=O)OC2Nc1nc(-c2ccccc2)cs1 (stereo not given) | 21.9% (active)
82 | Cc1cc(C)n2nc(SCC(N)=O)nc2n1 | 4.6% (inactive)
83 | COc1cc2c(cc1OC)CN(C(=O)c1cc(=O)c3ccccc3o1)CC2 | 18.2% (inactive)
84 | Cc1cccc(NC(=O)c2nc(S(=O)(=O)Cc3ccccc3)ncc2Cl)c1 | 88.2% (active)
85 | Cc1cccc(C(=O)NCCCN(C)CCCNC(=O)c2cccc(C)c2)c1 | -0.9% (inactive)
86 | CC(=O)Nc1c2c(nn1-c1ccc(C)cc1C)CS(=O)C2 (stereo not given) | -0.7% (inactive)
87 | COc1ccc(-c2ccc(CCC(=O)O)n2NC(=O)c2ccc(C(C)(C)C)cc2)cc1 | -6.8% (inactive)
88 | O=C(NCCc1ccccn1)c1cccnc1Oc1ccc(Cl)cc1 | 5% (inactive)
89 | CC(C)C(=O)NCC(c1cccs1)S(=O)(=O)c1ccc(F)cc1 (stereo not given) | 7.2% (inactive)
90 | NC(=O)c1oc2ccccc2c1NC(=O)Cc1ccccc1 | -3.9% (inactive)
91 | O=C(NCCc1nnc2ccc(SCC(=O)N3CCOCC3)nn12)c1ccccc1 | -3.4% (inactive)
92 | Cc1ccccc1NC(=O)CSc1nc2ccc(Nc3nc(N4CCOCC4)nc(N4CCOCC4)n3)cc2s1 | 3.9% (inactive)
93 | O=C(c1cc2ccccc2s1)N1CCN(c2ccccn2)CC1 | 3.8% (inactive)
94 | Cc1cc(C)n(-c2nc(C(F)(F)F)nc3ccccc23)n1 | 5.6% (inactive)
95 | Oc1cccc(/C=N/Nc2ccc(Cl)nn2)c1O | 99.5% (active)
